# Activity calls are given as the source filed them. The call rests on the fitted dose curve; in most records, active means well fitted curve in the direction sought with a large enough effect; inconclusive means small, poorly fitted or top-dose-only effect, or another doubt; inactive means no such curve, though single readings can be large or run the other way.
# Assay: Quantitative high throughput screen to test cell viability of anti-malarial compounds targeting the delayed death phenotype.
# Conditions: HepG2 viability, CellTiter-Glo luminescence, 48 h
# From the text: NIH Molecular Libraries Probe Production Network [MLPCN] NIH Chemical Genomics Center [NCGC] MLPCN Grant: R21 NS059500 Assay Provider: David Fidock and Eric Ekland, Columbia University The goal of this screen is to measuer the cytoxoxicity (against HepG2 cell line) of a set of anti-malarial compounds that target the delayed death pheonotype, by inhibiting the development of the apicoplast in the malarial parasite Plasmodium falciparum (described below) The biochemical processes that make this organelle essential for erythrocytic stage parasites are not well understood. However, antibiotics, such as azithromycin and tetracycline, which target the apicoplast translational machinery, have a potent antimalarial effect. […] We have developed a cell-based assay that measures parasite growth based on the expression of an integrated copy of a firefly luciferase reporter. To detect small molecules that cause this 'delayed death' phenotype, erythrocytes infected with the luciferase-expressing parasites were incubated with compounds for either one or two generations, corresponding to 48 and 96 hours, respectively. Compounds that inhibit parasite growth in the second generation, but not the first, should be enriched in antimalarials that target the apicoplast. Growth inhibition is detected by a decrease in luciferase activity
# Cells were plated at a density of 2000 cells/well/5uL in 1536 well white tissue culture plate with culture medium. Triplicate plates were prepared. Plates were incubated at 37C, 5% CO2 for 5 hours and then 23nL of compounds and positive control were transferred to the assay plates. Tetraoctylammonium bromide was added as a positive control. Plates were then incubated at 37C, 5% CO2 for 48 hours. 5 uL of CellTitler-Glo buffer was added to each well and then incubated for 30 min at room temperature. Luminescence was measured using ViewLux (1 second, slow, 2X).
row,SMILES,max response
1,CCCc1c(CC)c(=N)c2ccccc2n1C,13.6% (inactive)
2,COc1ccc(CNC(=O)C2CCC(CNS(=O)(=O)c3cccc4cccnc34)CC2)cc1 (stereo not drawn),4.48% (inactive)
3,CN(C)S(=O)(=O)c1cc(NC(=O)C2=COCCO2)ccc1Cl,13.5% (inactive)
